The list is not random: actives were taken first. Their share in the collection is about 21%.
Shiga toxin inh = A qHTS for Small Molecule Inhibitors of Shiga Toxin. actives 9.2% (n = 290,000). AID 2315, 2010. Vero cells, Shiga toxin protein synthesis inhibition reporter. inhibition, % at 38.7 µM; in the data active means inhibition mostly above about 28%, no sharp cut-off; inactive means mostly below about 43%
Pf growth 96h = Primary qHTS for delayed death inhibitors of the malarial parasite plastid, 96 hour incubation; P. falciparum luciferase reporter growth, 96 h; Potency, µM (doses to about 28.7 µM), most hits filed as inhibitors; actives 6.9% (n = 320,000); AID 504834, 2011
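Delayed-death screen, second-generation endpoint: infected erythrocytes, 2% hematocrit, 0.05% parasitemia final; 96 hours at 37 C, 5% CO2; luciferase detection reagent; luminescence decrease equals reduced growth.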
Pf growth 48h = Primary qHTS for delayed death inhibitors of the malarial parasite plastid, 48 hour incubation | P. falciparum luciferase growth in erythrocytes, 48 h | Potency, µM (highest dose often 28.7 µM), most hits filed as inhibitors | actives 5.9% (n = 310,000) | AID 504832, 2011
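Firefly luciferase activity from engineered P. falciparum reports growth; inhibitors lower the luminescent signal. Cultures contained 2% hematocrit erythrocytes at 0.1% final parasitemia.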
NS1 function inh = qHTS Assay for Inhibitors of Influenza NS1 Protein Function; actives 0.4% (n = 270,000); Potency, µM (series often up to 46.1 µM); AID 2326, 2010; calls by dose curve; further: actives are rising curves; nearly all actives have a fitted effect of over 50% in size
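Read-out: OD600 growth recovery of NS1-expressing budding yeast. Cells grown overnight at 30C in -URA glucose medium, washed, resuspended and diluted 1:100 in 2% galactose assay medium, pH 6.0. Same strain lacking NS1 served as positive control.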
CHX counter = Cycloheximide Counterscreen for Small Molecule Inhibitors of Shiga Toxin. AID 2314, 2010. max response, %. cell reporter, cycloheximide protein synthesis inhibition counterscreen. actives 12% (n = 300,000); in the data active means max response mostly above about 13%, no sharp cut-off; inactive means mostly below about 14%; further: read at 38.3 µM for the half of the compounds with a filed dose
Sm TGR block = qHTS Assay for the Inhibitors of Schistosoma Mansoni Peroxiredoxins; purified TGR, DTNB reduction, TNB absorbance 405 nm; Schistosoma mansoni thioredoxin glutathione reductase (TGR), Q962Y6; AID 485364, 2010; Potency, µM (titrated, usually from 114 µM), usual class: inhibitors; actives 3% (n = 360,000); further: nearly all actives have a fitted effect of over 60% in size
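First, TGR (20 nM dispensed) and NADPH were mixed with compound. Second, a 15 min room-temperature incubation followed. Third, further NADPH and then DTNB were added to start the reaction. Finally, TNB absorbance was monitored kinetically.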
Hits are given with their value; n = inactive; u = inconclusive; x = not tested or not shown. Unless noted, the call rests on the fitted dose curve; in most records, active means well fitted curve in the direction sought with a large enough effect; inconclusive means small, poorly fitted or top-dose-only effect, or another doubt; inactive means no such curve, though single readings can be large; an effect the other way counts as inactive or inconclusive.

SMILES	Shiga toxin inh	Pf growth 96h	Pf growth 48h	NS1 function inh	CHX counter	Sm TGR block
CC(C)(C)c1cc(C(=O)NNC(=O)Nc2cccc(Cl)c2)n(Cc2ccccc2)n1	n	9.28µM	u	n	n	n
COc1ccccc1-c1nnc2sc(C3CCCCC3)nn12	n	n	10.4µM	n	n	n
COc1cc2ccc([C@H](C)NCC#N)cc2cc1OC	x	x	x	n	x	x
C=CCn1cc(/C=C/c2cc[n+](C)cc2)c2ccccc21	n	n	u	n	n	n
CCOc1ccc(-c2nnc(NC(=O)Cc3ccc(OC)cc3)o2)cc1	n	n	n	n	n	n
COc1ccccc1CNC(=O)CCC(=O)N1CC2CCCN2c2ccccc21 (stereo not drawn)	x	x	x	x	x	n
Cc1c(C(=O)NCC2COc3ccccc3O2)oc2ccc(S(=O)(=O)N3CC(C)CC(C)C3)cc12 (stereo not drawn)	n	x	8.28µM	n	n	n
CCOc1ccc(CCNC(=O)c2ccc3c(c2)N(Cc2ccccc2)C(=O)c2ccccc2S3=O)cc1OCC (stereo not drawn)	x	x	x	x	x	n
Cc1cc(-n2nnc3ccccc32)nc2ccccc12	n	x	n	n	14.9	n
OC(C#Cc1ccccn1)c1cccs1 (stereo not drawn)	48.0	n	10.4µM	n	50.7	1.41µM
Cc1oc2ccc(O)cc2c1C(=O)c1ccc([N+](=O)[O-])cc1	n	n	n	n	n	n
CCn1c(CNC(=O)c2cc(OC)c(OC)c(OC)c2)cc2ccccc21	x	u	9.3µM	u	n	n
CN(C)c1cccc2c(/C=N/O)ccc(N(C)C)c12	n	n	u	x	n	n
COc1ccc(Nc2c3c(nc4ccccc24)CCC3)c(OC)c1	n	n	u	n	n	u
C/C(=N\NC(=O)c1c(Br)cnn1C)c1ccc(NC(=O)c2ccc(F)cc2)cc1	86	n	n	n	43	x
COc1ccccc1Nc1nc(N)nc(CSc2nnc(C)s2)n1	n	n	n	n	n	n
COc1ccccc1NC(=O)N(CCCN1CCOCC1)Cc1cc2cc3c(cc2[nH]c1=O)OCO3	n	8.28µM	n	n	n	n
COc1ccccc1CN(Cc1nc2ccccc2c(=O)[nH]1)S(=O)(=O)c1ccc2ccccc2c1	n	n	5.9µM	n	n	n
O=S(=O)(Nc1ccncc1)c1cc(Cl)c(Cl)cc1Cl	n	7.38µM	n	n	n	n
COc1ccc(C(=O)Nc2nc3cc4c(cc3s2)OCCO4)c(OC)c1	80.5	n	n	n	23.5	n
CCN(CC)CCCNC(=O)c1sc2nc(-c3ccc(F)cc3)cn2c1C	n	13.1µM	x	n	n	n
Cc1nc(C2COc3ccccc3O2)sc1C(=O)O (stereo not drawn)	70.7	u	n	n	13.1	n
COc1cccc(CN2c3ccc(Br)cc3C(=O)CS2(=O)=O)c1	x	u	9.3µM	x	x	n
CCCCC(=O)/C=C/n1c(=S)oc2ccccc21	44.1	n	n	n	35.1	n
Cc1cc(N/N=C/c2cccc([N+](=O)[O-])c2)nc(-n2nc(C)cc2C)n1	n	1µM	u	n	n	n
SMILES	Shiga toxin inh	Pf growth 96h	Pf growth 48h	NS1 function inh	CHX counter	Sm TGR block
CC(C)(C)c1ccc(C(=O)NCC(=O)OCC(=O)Nc2ccc3c(c2)OCCO3)cc1	n	n	n	n	11.7	n
CCCCC(c1nnnn1CCOC)N1CCN(Cc2ccccc2)CC1 (stereo not drawn)	n	n	u	n	n	u
Cc1cc(Cl)ccc1NS(=O)(=O)c1c(C)[nH]c(=O)[nH]c1=O	n	n	n	n	n	n
Cc1ccc2nc(-c3ccccn3)cc(C(=O)NCCc3ccc(F)cc3)c2c1	n	u	u	n	n	n
COc1cccc(CC2(CO)CCCN(Cc3cn[nH]c3-c3ccccc3)C2)c1 (stereo not drawn)	n	u	u	n	n	n
CC(=O)N1CCc2cc(S(=O)(=O)NCc3ccc(C)cc3)ccc21	n	u	n	n	n	n
